For nine compounds, growth inhibition results are on record in PubChem BioAssay (NCI).

Molecules are shown by their SMILES. The panel holds about 79,000 compounds, 15% with a hit somewhere; the sample as a whole holds those more often. Unmarked numbers belong to inactive results. Calls of active or inactive are those of the source. Rule as the data show it: active = growth inhibition above about 70%; inactive = the rest.

Experiment [1] is described as follows: NCI Yeast Anticancer Drug Screen. Data for the rad50 strain (AID 155).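 Also: 0% = growth of vehicle-only cultures of the same strain.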 The following applies: S. cerevisiae rad50 strain growth inhibition, hits give high values. The method, boiled down:
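Growth of the mutant yeast was measured after compound exposure and referenced to vehicle-treated cultures.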

The nature of experiment [2]: NCI Yeast Anticancer Drug Screen. Data for the mec2-1 strain (AID 157). The following applies: S. cerevisiae mec2-1 strain, hits give high values. The method, boiled down:
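Using mec2-1 yeast: add compound, measure growth, express inhibition versus vehicle-treated cultures.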

A short description of experiment [3]: NCI Yeast Anticancer Drug Screen. Data for the sgs1 mgt1 strain (AID 161).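 Also: 0% = growth of cultures given vehicle only.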 The following applies: S. cerevisiae sgs1 mgt1 strain, hits give high values. Summed up: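 Compounds are added to genetically altered yeast, and growth is compared with cultures given vehicle alone to give percent inhibition.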
Experiment [4] in a line: NCI Yeast Anticancer Drug Screen. Data for the cln2 rad14 strain (AID 165).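 Also: 0% = growth equal to vehicle treated cultures.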 As to conditions: S. cerevisiae cln2 rad14 strain, hits give high values. Summed up: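 Yeast strain cln2 rad14, bearing defects in cell cycle control and DNA repair, serves as the test system; values reflect growth inhibition compared with vehicle.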
A short description of experiment [5]: NCI Yeast Anticancer Drug Screen. Data for the bub3 strain (AID 167). As to conditions: S. cerevisiae bub3 mutant strain, hits give high values. The method, boiled down:
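Whole-cell yeast assay. The mutant strain was incubated with compounds, and growth inhibition was determined by comparison with vehicle-treated cells.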

Experiment [6] can be described thus: NCI Yeast Anticancer Drug Screen. Data for the mlh1 rad18 strain (AID 175). As to conditions: S. cerevisiae mlh1 rad18 strain growth inhibition, hits give high values. Summed up: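 Steps: expose repair-defective yeast to compound; measure growth; express inhibition against vehicle-treated controls.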
The mark [7] stands for this setting: at 5.0 µM (retest, dose inferred, filed as 0.5).
Where [8] appears, read: at 50.0 µM (retest, dose inferred, filed as 5.0).

For the compound `C=Cc1cc(O)cc2c1-c1ccc(O)c(C)c1CC2`, the growth inhibition was 10% in experiment [1] (setting [7]); 99% (active) in experiment [1] (setting [8]); 99.7% (active) in experiment [1] (at 50.0 µM); -22% in experiment [2] (setting [7]); 100% (active) in experiment [2] (setting [8]); 99.8% (active) in experiment [2] (at 50.0 µM). Further, the growth inhibition in experiment [3] (setting [7]) is -1%; in experiment [3] (setting [8]), 99% (active); in experiment [3] (at 50.0 µM), 99.8% (active); in experiment [4] (setting [7]) it was -3%; in experiment [4] (setting [8]), 99% (active); in experiment [4] (at 50.0 µM), 99.6% (active). The growth inhibition is 10% in experiment [5] (setting [7]); 99% (active) in experiment [5] (setting [8]); 99.5% (active) in experiment [5] (at 50.0 µM); -5% in experiment [6] (setting [7]); 99% (active) in experiment [6] (setting [8]); 99.7% (active) in experiment [6] (at 50.0 µM).

As to `CC1=C(C#N)C(=O)N(C)C(=O)C1(Cl)Cl`, the growth inhibition in experiment [1] (setting [7]) was -2%; in experiment [1] (setting [8]), -12%; in experiment [1] (at 50.0 µM), -1.3%; in experiment [2] (setting [7]) it was 0%; in experiment [2] (setting [8]), -2%; in experiment [2] (at 50.0 µM) it was -8.1%. Further, the growth inhibition in experiment [3] (setting [7]) was 1%; in experiment [3] (setting [8]), -3%; in experiment [3] (at 50.0 µM), -7.45%; in experiment [4] (setting [7]) it was 0%; in experiment [4] (setting [8]), -12%; in experiment [4] (at 50.0 µM), 14.6%. The growth inhibition in experiment [5] (setting [7]) is 3%; in experiment [5] (setting [8]) it was 4%; in experiment [5] (at 50.0 µM), 5.05%; in experiment [6] (setting [7]) it was 1%; in experiment [6] (setting [8]), -3%; in experiment [6] (at 50.0 µM), 9.45%.

On to `COc1ccc(C(=O)C2Cc3c(ccc4ccccc34)OC2=O)cc1` (configuration not stated), for which the growth inhibition in experiment [1] (setting [7]) was 4%; in experiment [1] (setting [8]), 1%; in experiment [1] (at 50.0 µM), 2.05%; in experiment [2] (setting [7]), -2%; in experiment [2] (setting [8]), -11%; in experiment [2] (at 50.0 µM), -1.25%. Moreover, the growth inhibition in experiment [3] (setting [7]) is -3%; in experiment [3] (setting [8]), 2%; in experiment [3] (at 50.0 µM), -7.8%; in experiment [4] (setting [7]), 7%; in experiment [4] (setting [8]), 1%; in experiment [4] (at 50.0 µM), 20.1%. Moreover, the growth inhibition in experiment [5] (setting [7]) is -1%; in experiment [5] (setting [8]) it was -2%; in experiment [5] (at 50.0 µM) it was -30.4%; in experiment [6] (setting [7]), -5%; in experiment [6] (setting [8]) it was -5%; in experiment [6] (at 50.0 µM), -11.3%.

As to `C(=C/c1cnnc2ccccc12)/c1ccccn1`, the growth inhibition is 5% in experiment [1] (setting [7]); 79% (active) in experiment [1] (setting [8]); 67.2% in experiment [1] (at 50.0 µM); 8% in experiment [2] (setting [7]); 43% in experiment [2] (setting [8]); 6.2% in experiment [2] (at 50.0 µM). For the same compound, the growth inhibition in experiment [3] (setting [7]) is 6%; in experiment [3] (setting [8]), 44%; in experiment [3] (at 50.0 µM) it was 14.8%; in experiment [4] (setting [7]), 0%; in experiment [4] (setting [8]), 42%; in experiment [4] (at 50.0 µM) it was 45.8%. In addition, the growth inhibition in experiment [5] (setting [7]) was -7%; in experiment [5] (setting [8]) it was 28%; in experiment [5] (at 50.0 µM) it was -4.45%; in experiment [6] (setting [7]), 1%; in experiment [6] (setting [8]) it was 42%; in experiment [6] (at 50.0 µM), 38.4%.

As for `CS[C@H]1CC[C@H]2[C@@H]3CCc4cc(O)ccc4[C@H]3CC[C@]12C`, the growth inhibition is 0% in experiment [1] (setting [7]); 73% (active) in experiment [1] (setting [8]); 71.6% (active) in experiment [1] (at 50.0 µM); 2% in experiment [2] (setting [7]); 66% in experiment [2] (setting [8]); 61.8% in experiment [2] (at 50.0 µM). For the same compound, the growth inhibition in experiment [3] (setting [7]) was 0%; in experiment [3] (setting [8]) it was 71% (active); in experiment [3] (at 50.0 µM), 63.4%; in experiment [4] (setting [7]), 7%; in experiment [4] (setting [8]), 85% (active); in experiment [4] (at 50.0 µM) it was 87.6% (active). The growth inhibition is 12% in experiment [5] (setting [7]); 81% (active) in experiment [5] (setting [8]); 82.8% (active) in experiment [5] (at 50.0 µM); -8% in experiment [6] (setting [7]); 75% (active) in experiment [6] (setting [8]); 85.8% (active) in experiment [6] (at 50.0 µM).

Regarding `O=S1(=O)C(Br)=Cc2ccccc21`, the growth inhibition is 16% in experiment [1] (setting [7]); 99% (active) in experiment [1] (setting [8]); 99.3% (active) in experiment [1] (at 50.0 µM); -6% in experiment [2] (setting [7]); 99% (active) in experiment [2] (setting [8]); 99.3% (active) in experiment [2] (at 50.0 µM). Besides, the growth inhibition is 25% in experiment [3] (setting [7]); 99% (active) in experiment [3] (setting [8]); 98.7% (active) in experiment [3] (at 50.0 µM); 17% in experiment [4] (setting [7]); 99% (active) in experiment [4] (setting [8]); 97.7% (active) in experiment [4] (at 50.0 µM). The growth inhibition is 13% in experiment [5] (setting [7]); 99% (active) in experiment [5] (setting [8]); 99.4% (active) in experiment [5] (at 50.0 µM); 23% in experiment [6] (setting [7]); 99% (active) in experiment [6] (setting [8]); 98.7% (active) in experiment [6] (at 50.0 µM).

With `CCC1CCC(CC)C1O` (configuration not stated), the growth inhibition in experiment [1] (setting [7]) is 1%; in experiment [1] (setting [8]), 6%; in experiment [1] (at 50.0 µM), 34.9%; in experiment [2] (setting [7]), 0%; in experiment [2] (setting [8]), -3%; in experiment [2] (at 50.0 µM), 22.9%. For the same compound, the growth inhibition in experiment [3] (setting [7]) is 2%; in experiment [3] (setting [8]), 0%; in experiment [3] (at 50.0 µM) it was 26.8%; in experiment [4] (setting [7]) it was 1%; in experiment [4] (setting [8]), 4%; in experiment [4] (at 50.0 µM), 29.8%. In addition, the growth inhibition in experiment [5] (setting [7]) was 1%; in experiment [5] (setting [8]) it was 2%; in experiment [5] (at 50.0 µM) it was 78.7% (active); in experiment [6] (setting [7]) it was -2%; in experiment [6] (setting [8]), 2%; in experiment [6] (at 50.0 µM), 28.5%.

Regarding `N#CC1(C#N)C(C#N)(C#N)C12CCCC2`, the growth inhibition is 5% in experiment [1] (setting [7]); 50% in experiment [1] (setting [8]); 38.9% in experiment [1] (at 50.0 µM); 4% in experiment [2] (setting [7]); 54% in experiment [2] (setting [8]); 21.4% in experiment [2] (at 50.0 µM). In addition, the growth inhibition in experiment [3] (setting [7]) is 4%; in experiment [3] (setting [8]) it was 66%; in experiment [3] (at 50.0 µM) it was 74% (active); in experiment [4] (setting [7]), 1%; in experiment [4] (setting [8]), 30%; in experiment [4] (at 50.0 µM), 16.9%. The growth inhibition is 4% in experiment [5] (setting [7]); 81% (active) in experiment [5] (setting [8]); 12.4% in experiment [5] (at 50.0 µM); 5% in experiment [6] (setting [7]); 91% (active) in experiment [6] (setting [8]); 67.3% in experiment [6] (at 50.0 µM).

For the compound `COc1c2c(cc3ccc(=O)oc13)C(Cl)C(Cl)O2` (configuration not stated), the growth inhibition in experiment [1] (setting [7]) was 7%; in experiment [1] (setting [8]), 97% (active); in experiment [1] (at 50.0 µM), 77.7% (active); in experiment [2] (setting [7]), 4%; in experiment [2] (setting [8]), 98% (active); in experiment [2] (at 50.0 µM) it was 84.8% (active). Also, the growth inhibition was 10% in experiment [3] (setting [7]); 98% (active) in experiment [3] (setting [8]); 92.8% (active) in experiment [3] (at 50.0 µM); -16% in experiment [4] (setting [7]); 97% (active) in experiment [4] (setting [8]); 18.9% in experiment [4] (at 50.0 µM). The growth inhibition was 9% in experiment [5] (setting [7]); 98% (active) in experiment [5] (setting [8]); 91.2% (active) in experiment [5] (at 50.0 µM); 14% in experiment [6] (setting [7]); 97% (active) in experiment [6] (setting [8]); 97.7% (active) in experiment [6] (at 50.0 µM).
